NSD2 inh = NSD2 (human) methyltransferase inhibition | NSD2 peptide methylation, AlphaScreen, 120 min | actives 0.54% (n = 310,000) | O96028 | inhibition, % at 12.5 µM | AID 743445; in the data active = inhibition above about 50%
Target sequence (O96028 whole entry, looked up): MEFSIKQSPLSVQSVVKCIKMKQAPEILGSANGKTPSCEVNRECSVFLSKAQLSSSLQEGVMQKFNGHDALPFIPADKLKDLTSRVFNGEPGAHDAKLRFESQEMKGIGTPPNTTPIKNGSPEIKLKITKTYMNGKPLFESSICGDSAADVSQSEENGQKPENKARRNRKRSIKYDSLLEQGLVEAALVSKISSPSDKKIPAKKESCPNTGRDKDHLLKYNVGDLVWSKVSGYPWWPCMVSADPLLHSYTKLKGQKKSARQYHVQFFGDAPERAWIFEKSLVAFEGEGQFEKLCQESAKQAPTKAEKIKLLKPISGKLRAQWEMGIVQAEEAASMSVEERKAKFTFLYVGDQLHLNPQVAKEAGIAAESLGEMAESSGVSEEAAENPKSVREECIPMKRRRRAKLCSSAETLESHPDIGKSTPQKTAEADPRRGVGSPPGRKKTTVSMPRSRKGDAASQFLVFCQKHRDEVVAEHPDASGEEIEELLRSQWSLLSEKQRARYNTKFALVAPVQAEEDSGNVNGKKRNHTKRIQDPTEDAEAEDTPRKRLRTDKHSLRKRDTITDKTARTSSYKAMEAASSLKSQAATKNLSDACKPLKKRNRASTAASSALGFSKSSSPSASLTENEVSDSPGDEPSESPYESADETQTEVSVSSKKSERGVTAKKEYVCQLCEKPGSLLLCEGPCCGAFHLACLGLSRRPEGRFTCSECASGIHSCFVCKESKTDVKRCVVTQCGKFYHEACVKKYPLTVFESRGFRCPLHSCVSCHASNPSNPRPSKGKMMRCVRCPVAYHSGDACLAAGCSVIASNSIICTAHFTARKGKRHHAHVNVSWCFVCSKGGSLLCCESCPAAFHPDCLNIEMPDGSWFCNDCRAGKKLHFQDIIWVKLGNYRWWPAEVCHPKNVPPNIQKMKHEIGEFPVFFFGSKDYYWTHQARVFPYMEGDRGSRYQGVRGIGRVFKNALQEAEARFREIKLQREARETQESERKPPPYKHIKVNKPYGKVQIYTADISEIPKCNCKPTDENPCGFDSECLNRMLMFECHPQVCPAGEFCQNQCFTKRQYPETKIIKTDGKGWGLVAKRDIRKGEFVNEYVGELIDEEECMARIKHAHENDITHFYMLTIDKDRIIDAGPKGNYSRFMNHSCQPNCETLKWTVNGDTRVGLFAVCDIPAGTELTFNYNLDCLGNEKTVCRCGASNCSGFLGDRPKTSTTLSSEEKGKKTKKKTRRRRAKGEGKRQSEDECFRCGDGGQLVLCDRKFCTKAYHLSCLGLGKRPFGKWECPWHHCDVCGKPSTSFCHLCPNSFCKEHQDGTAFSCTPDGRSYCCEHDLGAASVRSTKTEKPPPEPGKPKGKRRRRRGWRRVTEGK
ATG4B inh = inhibitors of human ATG4B cysteine protease; ATG4B cleavage of LC3-PLA2, NBD-HPC fluorescence, 1 h; inhibition, % at 8.33 µM; actives 0.51% (n = 340,000); in the data active = inhibition above about 40%
Pemphigus Ab inh = blocks pemphigus antibody binding to human desmoglein-3. P32926. DSG3-coupled beads, scFv-anti-DSG3-GFP binding, flow cytometry; active compounds read low. binding (percent of control), % at 10 µM. actives 0.48% (n = 310,000). AID 588358;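 active = binding more than 3 SD below its plate's average and above zero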;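 also: hits lower antibody fragment binding to DSG3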
Vif imaging = inhibitors of HIV Vif; actives 0.35% (n = 340,000); inhibition, % at 7.49 µM; AID 602346; HEK293T cells, Vif self-association by quenched fluorescence, imaging, 24 h; in the data active = inhibition above about 50%, passing the limit was not always enough
Glyco luc inh = blocks N-linked glycosylation in D54 reporter cells; reporter increase, % at 12.5 µM; D54 ERlucT glycosylation luciferase reporter, 24 h; percent of 100 nM tunicamycin response; actives 0.23% (n = 360,000);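 active = mean luciferase reporter signal, scaled so untreated is 0 and the glycosylation-blocking control 100, at or above a set limit in every replicate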;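 also: luciferase carries N-glycosylation sites so blocking glycosylation raises the light; 0% = median of neutral control wells and 100% = median of 100 nM tunicamycin wells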
CaV13 ICDI inh = Disruptors of the CACNA1D IQ motif to Ca2+-dependent inactivation inhibitor domain association, primary screening, Förster resonance energy transfer in intact living …; inhibition, % at 12.3 µM; HEK cells, CFP/YFP FRET ICDI-IQ, plate reader, 10 min; percent FRET-ratio fall versus neutral wells; actives 0.098% (n = 340,000);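 active = mean replicate inhibition of at least 30% and at least 1% of replicates passing that level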;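 also: 0% = median of the neutral control wells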
* hit, by the source's call; / = no result given. Only some compounds are listed: those with a hit (about 1.9% of all), similar ones and a draw of the others.

SMILES | NSD2 inh | ATG4B inh | Pemphigus Ab inh | Vif imaging | Glyco luc inh | CaV13 ICDI inh
Cc1c(Cl)cnc(NC(=O)COC(=O)c2cccc(S(=O)(=O)N3CCc4ccccc4C3)c2)c1Cl | 1.6 | 18.9 | 88.3 | 12.0 | -0.3 | -3.1
COc1ccc(CN(CCN(C)C)Cc2ccccc2)c(OC)c1 | 0.1 | -3.3 | 78.3* | 2.1 | 1.4 | -5.3
O=C(NCCC1=CCCCC1)C1CCN(S(=O)(=O)c2cccc3cccnc23)CC1 | / | -11.2 | 105.6 | -0.2 | -2.0 | 17.3
COc1cccc(NC(=O)CN(C)CC(=O)Nc2ccc(Cl)cc2[N+](=O)[O-])c1 | 10.1 | -14.6 | 115.8 | 1.2 | -2.2 | -1.9
COc1ccc(C(=O)Nc2ccc3oc(-c4cccnc4)nc3c2)cc1OC | 0.0 | -3.2 | 103.7 | -2.8 | -3.2 | 0.0
CCOC(=O)c1c(C)[nH]c(N=Nc2cc(C(=O)O)cc(C(=O)O)c2)c1C | / | -2.2 | 105.7 | 0.1 | 0.1 | -4.9
Fc1ccc(COc2ccccc2CNc2nn[nH]n2)cc1 | -1.1 | -2.5 | 102.2 | 3.0 | 0.8 | 5.7
CC(C)Nc1nc(NCCN2CCNC2=O)c2sccc2n1 | -0.9 | / | / | 2.7 | 1.3 | -5.9
COc1ccc(OCCN2CCC(C(=O)NC(c3ccccn3)c3ccccc3OC)CC2)cc1 (stereo not drawn) | 1.8 | / | / | 50.9* | -0.9 | -4.7
O=C(Nc1cc(Cl)cc(Cl)c1)C(c1ccccc1)N1CCCCC1 (stereo not drawn) | -3.5 | -2.5 | 130.8 | 10.4 | -4.1 | -13.8
CCCN1CCN(C(=O)c2ccc(CS(=O)c3ccc(Cl)cc3)o2)CC1 (stereo not drawn) | 8.2 | -3.4 | 97.6 | -5.1 | -3.0 | -1.9
CC(=O)/C=C\c1ccccc1OC(=O)c1cc2ccccc2oc1=O | 1.6 | -2.6 | 98.3 | -4.2 | 3.6 | -2.2
CC1=CCC2C(=O)N(c3ccc(C)c(Br)c3)C(=O)C2C1 (stereo not drawn) | / | -6.8 | 48.1* | 40.4 | -2.1 | 9.5
COc1ccccc1N1CCN(C(=O)CCCCCn2c(=S)[nH]c3cc4c(cc3c2=O)OCO4)CC1 | -7.0 | / | 96.9 | 63.6* | -4.0 | -4.4
c1cnc2nc3c4ccccc4c4ccccc4c3nc2c1 | 0.5 | 2.1 | 78.5* | 11.3 | 19.4 | -4.8
COc1cc(OC)cc(C(=O)NC(C(=O)Nc2ccc3c(c2)OCO3)C(C)C)c1 (stereo not drawn) | 0.7 | 2.2 | 99.8 | 125.3* | -0.2 | -4.8
Cc1cc(Nc2ccc(F)cc2C)n2ncnc2n1 | / | 4.7 | 108.0 | 0.7 | 1.0 | -1.7
Nc1ccc(O)c2c1C(=O)c1ccccc1C2=O | / | -14.8 | 92.0 | -15.4 | 5.6 | /
CCOC(=O)c1ccc(S(=O)(=O)NCC(C)(C)N2CCOCC2)cc1 | -0.9 | -11.8 | 77.0* | -0.6 | 0.9 | -4.7
CCCCC(CC)CO (stereo not drawn) | / | -29.9 | / | -5.3 | 2.9 | /
O=C(Nc1nc2cc3c(cc2s1)OCCO3)c1ccc(N2C(=O)CCC2=O)cc1 | 1.0 | -2.7 | 81.1* | -7.3 | -2.3 | -6.3
O=C(CCCCCCC(=O)c1ccccc1)c1ccccc1 | 0.0 | -0.9 | 62.5* | 4.6 | -1.0 | -6.9
COC(=O)c1ccccc1NC(=O)CSc1n[nH]c(-c2cccnc2)n1 | -1.4 | -5.3 | 99.4 | 0.0 | -0.1 | -6.5
Cc1cc(=O)n(Nc2ccccc2)c(O)c1C#N | 0.9 | / | 64.4* | -0.2 | 1.1 | -4.3
CCc1ccc(C2C(C#N)=C(N)SC(N)=C2C#N)cc1 | / | 12.8 | 123.0 | 3.4 | -1.0 | /
CCCOc1ccc(CNC(=O)CCC(=O)n2ncc3cc(C)ccc32)cc1 | / | -14.5 | 97.0 | 6.9 | 2.8 | -9.4
CCOC(=O)Nc1ccc(OC(=O)Oc2ccc(NC(=O)OCC)cc2)cc1 | -1.7 | -3.2 | 77.8* | 8.6 | 1.9 | -8.4
Cc1ccccc1C(=O)OCC(=O)NCc1ccco1 | 0.1 | -6.5 | 94.8 | -2.3 | 0.3 | -6.2
O=C(CSc1nncs1)NCc1ccc(F)cc1 | 0.8 | 2.0 | 91.8 | 50.9* | 1.9 | -2.5
